Results reported in ChEMBL document CHEMBL4513216, “Probing the Open Global Health Chemical Diversity Library for Multistage-Active Starting Points for Next-Generation Antimalarials” (ACS Infect Dis, 2020).
About 2,700 (4%) of roughly 68,000 compounds showed an effect of 50% or more. The entries come from a sample that favours strong results as a whole.

Test system: Plasmodium berghei
Assay: Screen against P. berghei liver stage (PbLuc), transformed with Luciferase, at 2uM
Format: functional, HepG2
Conditions: tested at 2 uM

Row | SMILES | INHIBITION
1 | NCC1CCCCN1Cc1cc(O)c2cccc(F)c2n1 (stereo not drawn) | -20.95%
2 | CCn1ncc2[nH]c(-c3cc(OC)c(OC)cc3OC)nc21 | 13.04%
3 | COc1ccccc1C(NC(=O)CN(C)C(C)C)c1noc(C)n1 (stereo not drawn) | 1.8%
4 | CC(C)c1nccn1C(C)C(=O)NC1Cc2ccccc2C1 (stereo not drawn) | 51.72%
5 | COCCc1noc(CN2CCCc3cccc(OC)c32)n1 | -61.35%
6 | CN(Cc1noc(C2CC2)n1)C1CCN(Cc2nnc(C3CC3)o2)C1 (stereo not drawn) | 51.19%
7 | Cc1cc(C)cc(-c2cc(C3CCOC3)c(C#N)c(N)n2)c1 (stereo not drawn) | 59.27%
8 | Cc1cc(C(=O)N(C)C)nc(C2(C)CCCN2c2ccccc2)n1 (stereo not drawn) | 9.9%
9 | COc1cccc2c(=O)n(C3CCNCC3)cnc12 | 24.6%
10 | CCOc1cccc(NC(=O)Cc2cccc(O)c2)n1 | 0.51%
11 | CCN(CC)C(=O)CN1CCC2(C=Cc3cc(Cl)c(C)cc3O2)CC1 | 1.4%
12 | Cc1cc(C(F)(F)F)nc(N2CCN(Cc3nccn3C)CC2)n1 | 10.91%
13 | O=C1CO[C@@H]2CN(Cc3ccncc3)C[C@H]2N1Cc1ccncc1 | 31.76%
14 | CCOCCN1CCC(C(=O)c2cc(F)ccc2F)CC1 | 43%
15 | CCc1nc(C)c(CN2CCN(c3ncnc4scc(C)c34)CC2)[nH]1 | -33.43%
16 | Cc1ccc(C(=O)N2CCC(Oc3c(C)cccc3C)CC2)c(=O)[nH]1 | -11.33%
17 | c1ccc(C2CCCN2Cc2nnnn2C2CC2)cc1 (stereo not drawn) | 7.74%
18 | Cn1ccc(C(=O)NCc2ccc(N3CCCC3)nc2)cc1=O | 9.3%
19 | CN(C)S(=O)(=O)N1C[C@H]2CC[C@@H](C1)N(Cc1ccc(F)c(F)c1)C2 | 53.12%
20 | Cc1cc(-c2cccc(C(=O)O)c2)nc(C2CCN(C(C)C)CC2)n1 | 24.56%
21 | Cc1ncsc1CN1C[C@@H]2COC[C@]2(C(=O)NCc2ccccn2)C1 | -0.27%
22 | Cc1ccc(CN2CCN(c3ncccc3Cl)CC2CCO)cc1 (stereo not drawn) | -87.47%
23 | CC(C)Cn1cncc1-c1nc2c([nH]1)CC(C)(C)CNC2=O | -54.78%
24 | COc1ccccc1C(C)CC(=O)N1CCCS1(=O)=O (stereo not drawn) | -29.82%
25 | CCC[C@@H]1CN(C(=O)Cc2sc(C)nc2C)C[C@H]1C(=O)O | 53.55%
26 | O=C(Nc1ccc(-c2nc3c([nH]2)CCNC3)cc1)N1CCCC1 | -15.03%

Row | SMILES | INHIBITION
27 | CNS(=O)(=O)c1cc(C(=O)N(C)Cc2sccc2C)c(C)o1 | 10.48%
28 | CCOCCN1CCN(Cc2nnc(C3CC3)o2)CC1C (stereo not drawn) | -19.75%
29 | Cc1noc(C(C)C)c1C(=O)NCCCN1CCNCC1 | 43.16%
30 | Cn1cc(C2CCCN2C(=O)COCCc2ccccc2)cn1 (stereo not drawn) | 50.76%
31 | O=C(c1c[nH]cn1)N1CCC(F)(F)C2(CCN(c3ncccn3)C2)C1 (stereo not drawn) | 38%
32 | CCN(Cc1ccncc1)C1CCCN(C/C=C/c2ccc(F)cc2)C1 (stereo not drawn) | 27.95%
33 | Cc1c(O)cccc1C(=O)N1CCCC2(C1)C(=O)N(C)c1ccccc12 (stereo not drawn) | -91.67%
34 | Cc1ncc(CN2CCOC(CNc3cccnn3)C2)s1 (stereo not drawn) | 58.05%
35 | CN(C)CC(=O)N1CCN(c2cc(N3CCCC3CO)ncn2)CC1 (stereo not drawn) | -23.06%
36 | CC1CN(C)c2ccccc2CN1C(=O)NCc1ccon1 (stereo not drawn) | 16.79%
37 | O=C(COC1CCCCC1)Nc1ccn(CCc2ccncc2)n1 | 13.99%
38 | Cn1cnc2c1CCN(c1ccnc(-c3ccccc3)n1)C2 | 56.33%
39 | c1csc(CN2C[C@@H]3OCCN(CC4CCCO4)[C@@H]3C2)c1 (stereo partly drawn) | 20.13%
40 | CS(=O)(=O)Cc1ccc(Cl)c(NCc2noc(C3CC3)n2)c1 | -22.2%
41 | Cc1cc(N2CCCC2)c(C#N)c(C)n1 | -27.68%
42 | CCCc1cc(C(=O)N(C)Cc2ccc(OC)c3ncccc23)n(C)n1 | 58.56%
43 | CC(=O)N1CCCN(C(=O)NCc2cc[nH]n2)CC1 | -27.69%
44 | Cc1cnc(C)c(Oc2ccc(CN3CCCC3)cc2Cl)n1 | -9.5%
45 | CCOc1ccccc1C(CC(=O)Nc1ncc(C)s1)NC(C)=O (stereo not drawn) | -32.89%
46 | CC(C)NC(=O)CCNC(=O)c1cc(F)ccc1NS(C)(=O)=O | -84.03%
47 | CCCn1cc(NC2CCSCC2)cn1 | 46.58%
48 | Cc1nc(N2CCCC2C(=O)NC(C)(C)CO)nc2ccccc12 (stereo not drawn) | 26.49%
49 | Cc1[nH]ncc1C(=O)N(CC(C)C)CC(O)c1ccc(F)cc1 (stereo not drawn) | 25.65%
50 | Cc1nn(C)c(Cl)c1C1CCCN1C(=O)c1cnccn1 (stereo not drawn) | 3.86%
51 | OC1CCN(c2cnnc3ccccc23)CC1 | -1.81%
52 | c1cnc(-c2nn3c(CN4CCOCC4)nnc3s2)cn1 | 26.03%

Row | SMILES | INHIBITION
53 | CN1C(=O)CCCC12CCCN(Cc1nccs1)C2 (stereo not drawn) | 20.2%
54 | CC(C)(C)NC(=O)NC(=O)CN1C=Nc2ccccc2S1(=O)=O | 13.24%
55 | COc1ccc(OCCN2CCC(N3CCNC3=O)CC2)cc1 | 81.79%
56 | CC(C)OCCC(=O)NCCC(=O)N1CCN(c2ccccn2)CC1 | -8.63%
57 | Cc1cnn(CC2CN(c3ccc(C#N)cn3)CCO2)c1 (stereo not drawn) | -11.2%
58 | CS(=O)(=O)NCCCN1CCCC1c1ccsc1 (stereo not drawn) | 51.46%
59 | O=c1cc(N2CCNCC2)cnn1Cc1noc(C2CCCC2)n1 | 41.84%
60 | CCN1CCC12CCN(C(=O)c1ccsc1)C2 (stereo not drawn) | 13.75%
61 | C[C@@H]1CN(C(=O)c2ccsc2)C[C@]12CCN(c1ccsc1)C2=O | -1.79%
62 | Cc1noc([C@H]2C[C@H]3OCC[C@H]3N(C3CCC3)C2)n1 | 44.94%
63 | CN1CCCN(S(=O)(=O)c2cccc(C(=O)N3CCCCCC3)c2)CC1 | 54.75%
64 | Cc1nn(C)cc1C1=NS(=O)(=O)N(C)C(C(=O)Nc2ccc(Cl)cc2)=C1 | -13.02%
65 | Cc1ncnc2c1CCN(CC(=O)N(C)C)CC2 | 18.15%
66 | O=C(Nc1cccc(Cl)c1)c1nn(C2CCS(=O)(=O)C2)c2c1CCCC2 (stereo not drawn) | 21.33%
67 | CCCn1nnnc1CN(c1ccc(C)cc1)C(C)C | 7.67%
68 | CCC(CNC(=O)Cc1c(C)noc1C)N1CCCC1 (stereo not drawn) | -15.63%
69 | Cc1cc2c(cc1C)OC1(C=C2)CCN(CC(=O)N2CCOCC2)CC1 | 54.2%
70 | CCC(Nc1cccc(OC)c1)C(=O)NCc1ccc2c(c1)OCO2 (stereo not drawn) | 11.6%
71 | O=C(NCc1cc(-c2ccccc2)no1)NCC1CCCO1 (stereo not drawn) | -3.26%
72 | N#Cc1ccccc1N1CCCN(C(=O)CCc2cccs2)CC1 | 16.08%
73 | CN(C)C(=O)CN1CCn2cc(Cn3cccn3)nc2C1 | 14.47%
74 | COCCN1CCN(Cc2coc(-c3ccccc3Cl)n2)CC1 | 11.9%
75 | O=C(CCN1CCCCO1)NCc1cn2c(n1)SCC2 | 21.36%
76 | COc1cc(N2CCOC(c3ccc(F)cc3)C2)ncn1 (stereo not drawn) | 19.27%
77 | COc1ccccc1CC(=O)N1CCCC(n2nc(C)cc2C)C1 (stereo not drawn) | -7.5%
78 | O=C1NCCN(Cc2ccccc2)C1CC(=O)N1CCc2n[nH]cc2C1 (stereo not drawn) | 50.32%

Row | SMILES | INHIBITION
79 | c1cnn(CC2CN(CCCOc3ccc4c(c3)OCO4)CCO2)c1 (stereo not drawn) | -14.46%
80 | Cc1ccc(O)c(C(=O)N2CCOCC2c2c(C)n[nH]c2C)c1 (stereo not drawn) | 24.02%
81 | C1CN(CC2CC2)C(COCC2CC2)c2nnn(CC3CC3)c21 (stereo not drawn) | 61.44%
82 | CCC(CCN)n1ccc(C(F)(F)F)n1 (stereo not drawn) | -31.71%
83 | Cc1ccc(OCC(=O)NS(=O)(=O)c2c(C)noc2C)cc1C | 57.33%
84 | COCC1CN(C(=O)c2ccoc2)Cc2cnn(CC3CCOCC3)c21 (stereo not drawn) | -14.61%
85 | CS(=O)(=O)c1snnc1C1CCN(Cc2ccc3nccnc3c2)CC1 | 28.67%
86 | Cc1ccc(-n2ncc3c2CCCC3N)cc1C (stereo not drawn) | -13.35%
87 | CC(NC(=O)NCc1cccnc1N(C)C)c1cccs1 (stereo not drawn) | 51.31%
88 | CN(C)C(=O)N1CCN(C(=O)CCc2ccccc2)[C@H]2CS(=O)(=O)C[C@H]21 | -93.14%
89 | Cc1nccn1-c1nccnc1C1CCCN(C)C1 (stereo not drawn) | 1.75%
90 | O=C(NC1CC1)[C@H]1C[C@H]2OCC[C@H]2N(CC2CC2)C1 | 28.49%
91 | CCOCC1CCN(C(=O)C(c2cccc(F)c2)N(C)C)CC1 (stereo not drawn) | -15.23%
92 | O=C(NCCn1ccnc1)N1CCCC1c1ccncc1 (stereo not drawn) | 53.33%
93 | O=C(N[C@@H]1CNCCC[C@H]1O)c1ccc(OCCN2CCOCC2)cc1 | 36.99%
94 | NC(=O)N1CCC2(CC1)CN(c1ccsc1)C(=O)CO2 | -12.73%
95 | CCCc1nc(CNc2cccc(C(=O)N3CCCC(O)C3)c2)no1 (stereo not drawn) | 24.55%
96 | OCCc1cc(CC2(NCc3ccncc3)COC2)no1 | 24.64%
97 | O=C(CCn1cccc1)NCc1ccc(CN2CCCCCC2)o1 | 56.24%
98 | CCc1c(NCc2cccnc2)cnn1CC(C)C | -16.94%
99 | CN(Cc1nnc2n1CCC2)C(=O)c1ccc2c(c1)CCO2 | 29.42%
100 | CC(C)(C)Nc1nc(-c2cccnc2)c(-c2ccnc(NCCO)n2)s1 | -31.71%
101 | CCOc1cc(C)nc(N2CCN(C(=O)c3csnn3)CC2)n1 | -14.16%
102 | O=c1c2ccccc2ncn1Cc1cc(C2CC2)[nH]n1 | 34.98%
103 | OC(CNCCn1cccn1)c1ccc(C(F)(F)F)cc1 (stereo not drawn) | -33.92%
